Laboratory results reported in PubChem BioAssay AID1259415 (National Center for Advancing Translational Sciences (NCATS), 2018).
About 18,000 (4.4%) of roughly 410,000 compounds were called active. Inconclusive results (about 7%) are left out. The sample as a whole holds a higher share of actives than the screen did. A number with no mark means an inactive call. No stated cut-off is given here; in the data, active means activity change below about -60%; inconclusive means no clear call, values can overlap the other calls; inactive means above about -39%.
On the % scale 0 is the no-effect control and ±100 the full control effect.

Assay: qHTS Assay for inhibitors of the human cytomegalovirus (HCMV)
Details: HFF cells, HCMV-luciferase reporter, 72 h; at 57.5 µM; active compounds read low
In short: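 Cell-based, HFFs, 1000 cells/well, 16 h 37C; cpds in DMSO + HCMV-luc, MOI 1 PFU/cell; 72 h 37C; OneGlo luminescence after 5 min RT; norm. to buffer vs Salinomycin 10uM.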
For `CC(C)c1ccc(NC(=O)Cn2c3ncccc3c(=O)n2-c2ccccc2)cc1`, the activity change, negative = inhibition was 8.47%.
With `COCCn1c(C)cc(C(=O)CSc2nc3ccccc3c(=O)n2C(C)COC)c1C` (stereo unspecified) the activity change, negative = inhibition was -66% (active).
In the case of `Cc1[nH]c2ccccc2c1C(=O)C(C)Sc1nnc(C2CC2)o1` (stereo unspecified), the activity change, negative = inhibition is reported as 0%.
`CCCCn1c(=O)c2oc3ccccc3c2n(CC(=O)Nc2ccccc2OC)c1=O` gave an activity change, negative = inhibition of 17%.
`COC(=O)c1cnc(N2CCN(c3ccccc3OC)CC2)c2ccccc12` showed an activity change, negative = inhibition of -6.88%.
With `CCOC(=O)c1c(NC(=O)c2ccc(S(=O)(=O)N3CCCC(C)C3)cc2)sc2c1CCN(C(C)C)C2` (stereo unspecified) the activity change, negative = inhibition was -62.5% (active).
For `Cc1noc(/C=C/c2ccco2)c1S(=O)(=O)N1CCC(C(=O)Nc2ccc(Cl)cn2)CC1`, the activity change, negative = inhibition was -79.9% (active).
Work on `CCOC(=O)c1cccc(NC(=O)c2cc(CN3CCCC3)on2)c1` yielded an activity change, negative = inhibition of 88.3%.
With `Cc1ccn(C(CC(=O)c2ccc(Br)cc2)C(=O)O)n1` (stereo unspecified) the activity change, negative = inhibition was 18.9%.
In the case of `CCOC(=O)c1c(S(=O)(=O)N2CCC(C(=O)NCc3ccccc3OC)CC2)c(C)n(C)c1C`, the activity change, negative = inhibition is reported as 9.09%.
`CCCCCCn1nnc2sc(-c3ccccc3)cc2c1=O` gave an activity change, negative = inhibition of 15.8%.
Work on `CCS(=O)(=O)N1CCc2cc(C(=O)N3CCN(c4ccccc4OC)CC3)ccc21` yielded an activity change, negative = inhibition of 10.3%.
`CCCNC(=O)c1nnc2n1CCN(C(=O)c1ccccc1OC)C2` gave an activity change, negative = inhibition of -9.02%.
With `Cc1ccc2cc(CCNC(=O)c3c(-c4ccccc4Cl)noc3C)c(=O)[nH]c2c1` the activity change, negative = inhibition was -94.6% (active).
With `CC1(C(=O)NS(=O)(=O)c2ccccc2)CCN1C(=O)C/C=C/c1ccccc1` (stereo unspecified) the activity change, negative = inhibition was 19.5%.
In the case of `O=C(Cn1cc(SCc2cccc(Cl)c2)c2ccccc21)N1CCCCC1`, the activity change, negative = inhibition is reported as 24.5%.
`Cc1ccc(OCC(=O)Nc2ccc(OCc3cc(=O)n4c(C)csc4n3)cc2)cc1C` gave an activity change, negative = inhibition of 18.3%.
In the case of `C[C@@H]1Cn2cnc(C(=O)Nc3ccc(CNC(=O)OC(C)(C)C)cc3)c2C(=O)N1`, the activity change, negative = inhibition is reported as -101% (active).
Compound `CCn1c2ccccc2c2nnc(SCC(=O)O)nc21` has an activity change, negative = inhibition of -4.51%.
Compound `Cc1cccc(N=C2SC(C)CN2C(=O)CN2C(=O)NC3(CCCC3)C2=O)c1` (stereo unspecified) has an activity change, negative = inhibition of 0.641%.
In the case of `Cc1cccc(N2CCN(C(=O)c3ccc(Nc4nc5ccccc5n5nnnc45)cc3)CC2)c1C`, the activity change, negative = inhibition is reported as 9.29%.
For `COc1cccc(CNC(=O)C2CCN(S(=O)(=O)c3ccc4c(ccn4C)c3)CC2)c1`, the activity change, negative = inhibition was 16.9%.
For `O=C(COC(=O)CNC(=O)C1CCCCC1)NCc1ccccc1`, the activity change, negative = inhibition was 69.4%.
In the case of `CS(=O)(=O)c1ccccc1C(=O)Nc1ccc2sccc2c1`, the activity change, negative = inhibition is reported as 22.5%.
In the case of `COc1ccc(C(=O)NC2CCCc3c2cnn3-c2cccc(C)c2C)c(OC)n1` (stereo unspecified), the activity change, negative = inhibition is reported as -87% (active).
`O=C(CSc1nn(-c2ccc(F)cc2)c(=S)s1)NC1CCS(=O)(=O)C1` (stereo unspecified) showed an activity change, negative = inhibition of -34.3%.
